A number with no mark means an inactive call. Inconclusive results are not listed. Where a call stands in place of a potency, no number is given. The source made the active and inactive calls. Calls come from the whole dose curve; as a rule, active = well fitted curve in the direction sought with a large enough effect in the repeat runs; inconclusive = weak or mixed curves; inactive = no such curve, though single readings can be large; an effect the other way counts as inactive or inconclusive.
Assays:
[1] = Human pregnane X receptor (PXR) small molecule agonists, qHTS cell viability counter screen (AID 1346977); note: nearly all actives have a fitted effect of over 50% in size; note: potency is the fitted concentration of half-maximal effect
Summary of the method: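 After a 5hr pre-incubation, PXR-Luc HepG2 cells received compounds plus positive control in DMSO and were kept 24hr at 37C. Cell viability was quantified by fluorescence from CellTiter-Fluor added for the final hour.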

[2] = Caspase-3/7 induction in HepG2 cells by small molecules, qHTS assay (AID 1346978); note: nearly all actives have a fitted effect of over 15% in size
Summary of the method: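 Wild-type HepG2 cells (2,000/well) were settled 5 h at 37 C, 5% CO2, then exposed to compounds in DMSO for 17 h. Caspase-3/7 activity was read by luminescence 30 min after adding Caspase-Glo 3/7 reagent at room temperature.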

[3] = Caspase-3/7 induction in CHO-K1 cells by small molecules, qHTS cell viability counter screen (AID 1346979); note: nearly all actives have a fitted effect of over 35% in size
Summary of the method: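 Multiplexed with Caspase-Glo 3/7 in CHO-K1 cells, this counter screen added CellTiter-Fluor after 16hr of compound exposure and recorded fluorescence 1hr later.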

[4] = Caspase-3/7 induction in HepG2 cells by small molecules, qHTS cell viability counter screen (AID 1346981); note: series mostly up to about 92 µM; nearly all actives have a fitted effect of over 30% in size
Summary of the method: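 Treatment of HepG2 cells with DMSO-delivered compounds ran 16 hr at 37 C following a 5-hr pre-incubation of 2,000 cells/well. CellTiter-Fluor fluorescence, read after 1 hr, served as the viability measure in a qHTS format.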

[5] = biological target: Nuclear receptor subfamily 1 group I member 2 (Homo sapiens) (UniProt O75469); assay: Human pregnane X receptor (PXR) small molecule agonists, qHTS assay (AID 1346982); note: nearly all actives have a fitted effect of over 35% in size; note: potency is the fitted concentration of half-maximal effect
Nuclear receptor subfamily 1 group I member 2 (Homo sapiens), sequence (O75469 whole entry, looked up): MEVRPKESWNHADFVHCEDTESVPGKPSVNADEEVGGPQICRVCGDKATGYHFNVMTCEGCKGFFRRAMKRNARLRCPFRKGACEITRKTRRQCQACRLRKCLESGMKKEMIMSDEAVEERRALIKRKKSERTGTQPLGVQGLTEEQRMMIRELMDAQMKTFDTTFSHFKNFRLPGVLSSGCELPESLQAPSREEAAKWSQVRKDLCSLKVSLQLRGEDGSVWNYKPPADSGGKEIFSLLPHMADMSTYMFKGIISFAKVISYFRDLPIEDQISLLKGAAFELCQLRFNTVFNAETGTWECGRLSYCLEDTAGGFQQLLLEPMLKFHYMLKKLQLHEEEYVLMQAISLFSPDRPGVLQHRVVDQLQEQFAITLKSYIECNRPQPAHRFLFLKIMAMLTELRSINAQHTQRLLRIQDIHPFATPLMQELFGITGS
Summary of the method: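 Stable HepG2 line reporting PXR-mediated CYP3A4 expression via luciferase. Treatment: 24 hr with compounds in DMSO at 37 C. Detection: ONE-Glo luminescence.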

[6] = biological target: Cytochrome P450 2D6 (Homo sapiens) (UniProt P10635); assay: Cytochrome P450 Family 2 Subfamily D Member 6 (CYP2D6) small molecule antagonists: luciferase reporter qHTS assay (AID 1671196); note: nearly all actives have a fitted effect of over 50% in size; note: potency is the fitted concentration of half-maximal effect; for activity change, negative = inhibition: series mostly up to about 120 µM
Cytochrome P450 2D6 (Homo sapiens), sequence (P10635 whole entry, looked up): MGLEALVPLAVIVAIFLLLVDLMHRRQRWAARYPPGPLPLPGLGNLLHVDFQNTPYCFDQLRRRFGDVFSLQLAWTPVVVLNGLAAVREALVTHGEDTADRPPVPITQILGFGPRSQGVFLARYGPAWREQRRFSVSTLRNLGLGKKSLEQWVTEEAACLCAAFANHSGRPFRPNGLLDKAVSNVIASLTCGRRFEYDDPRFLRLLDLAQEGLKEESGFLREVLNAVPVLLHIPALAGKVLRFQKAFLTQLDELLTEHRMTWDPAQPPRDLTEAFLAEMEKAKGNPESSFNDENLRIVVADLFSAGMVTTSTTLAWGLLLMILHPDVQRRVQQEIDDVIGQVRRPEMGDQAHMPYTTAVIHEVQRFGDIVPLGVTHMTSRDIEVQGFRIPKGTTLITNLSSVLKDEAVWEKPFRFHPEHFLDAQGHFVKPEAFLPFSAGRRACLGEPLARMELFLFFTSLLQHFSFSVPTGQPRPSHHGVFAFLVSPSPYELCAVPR
Summary of the method: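 Chemicals tested for interference with CYP2D6 activity; proluciferin substrate, NADPH regeneration, 1 h at room temperature, luminescent detection.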

[7] = Caspase-3/7 induction in CHO-K1 cells by small molecules, qHTS assay (AID 1346980); note: nearly all actives have a fitted effect of over 15% in size
Summary of the method: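 Wild-type cells were seeded at 1,500 per well and settled 5 hr at 37 C, 5% CO2, then exposed to DMSO-dissolved compounds for 17 hr. Caspase-Glo 3/7 reagent was added, and luminescence was read after 30min at room temperature.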

[8] = biological target: Nuclear receptor subfamily 1 group I member 2 (Rattus norvegicus) (UniProt Q9R1A7); assay: Rat pregnane X receptor (rPXR) activation by small molecules, qHTS assay (AID 1346983); details: rPXR luciferase reporter cells, One-Glo luminescence, 24 h; max activation: active compounds read high; note: nearly all actives have a fitted effect of over 20% in size
Nuclear receptor subfamily 1 group I member 2 (Rattus norvegicus), sequence (Q9R1A7 whole entry, looked up): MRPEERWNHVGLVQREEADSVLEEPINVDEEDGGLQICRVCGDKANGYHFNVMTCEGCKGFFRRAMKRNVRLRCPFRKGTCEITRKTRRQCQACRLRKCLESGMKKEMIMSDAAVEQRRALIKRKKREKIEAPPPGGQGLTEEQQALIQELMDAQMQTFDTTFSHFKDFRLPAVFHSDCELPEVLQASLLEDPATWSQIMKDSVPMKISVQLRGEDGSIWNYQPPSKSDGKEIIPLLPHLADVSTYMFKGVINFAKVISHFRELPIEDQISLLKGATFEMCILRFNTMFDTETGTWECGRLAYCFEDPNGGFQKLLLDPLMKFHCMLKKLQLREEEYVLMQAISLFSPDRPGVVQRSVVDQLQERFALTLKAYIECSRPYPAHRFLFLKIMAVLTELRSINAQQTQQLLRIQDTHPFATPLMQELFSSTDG
Summary of the method: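 Cell-based rPXR luciferase reporter assay, 2,000 cells per well, rested 5hr at 37 C before compound addition in DMSO, then 24 hr at 37 C. One-Glo reagent was added and luminescence read after 30 min at room temperature.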

[9] = biological target: Nuclear receptor subfamily 1 group I member 2 (Homo sapiens) (UniProt O75469); assay: CYP3A4 induction through human pregnane X receptor (PXR) by small molecules, qHTS assay (AID 1346984); note: nearly all actives have a fitted effect of over 40% in size
Summary of the method: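 After 24 h at 37C with compound, DPX-2 cells (HepG2, co-transfected PXR response element and CYP3A4 promoter-luciferase) got 3uM final P450-Glo Luciferin-IPA for 3 h; One-Glo luminescence followed.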

[10] = biological target: Nuclear receptor subfamily 1 group I member 2 (Homo sapiens) (UniProt O75469); assay: Human pregnane X receptor (PXR) activation by small molecules, qHTS assay (AID 1346985); note: nearly all actives have a fitted effect of over 40% in size
Summary of the method: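 DPX-2 cells (HepG2 co-transfected with a PXR response element and a CYP3A4-promoter luciferase construct) were seeded at 2,000 per well, rested 5 hr at 37C, then exposed to DMSO-dissolved compounds for 24 hr. Activation was read as luciferase luminescence.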

OCCCCCCO
Potency [1]: inactive | outcome [2]: inactive | Potency [3]: inactive | outcome [4]: inactive | Potency [5]: inactive | Potency [6]: 36 µM (active)

CN(C)C(=O)C(CCN1CCC(O)(c2ccc(Cl)cc2)CC1)(c1ccccc1)c1ccccc1
Potency [1]: 23.7 µM (active) | outcome [7]: inactive | Potency [5]: inactive

CCCc1ccc(N)cc1
Potency [1]: inactive | outcome [2]: inactive | Potency [3]: inactive | outcome [4]: inactive | Potency [6]: inactive

CCCCCCCCCCCl
Potency [1]: inactive | outcome [2]: inactive | Potency [3]: inactive | outcome [4]: inactive | Potency [5]: inactive | Potency [6]: inactive

Cc1cc(C)cc(OCC2CNC(=O)O2)c1 (stereo not given)
Potency [1]: inactive | outcome [2]: inactive | Potency [3]: inactive | outcome [4]: inactive | Potency [5]: inactive | max activation [8]: -2.51% | Potency [9]: inactive | Potency [10]: inactive | Potency [6]: inactive

CCN1CCCC1CNC(=O)c1cc(S(N)(=O)=O)ccc1OC (stereo not given)
Potency [1]: inactive | outcome [2]: inactive | outcome [7]: inactive | outcome [4]: inactive | Potency [6]: 20 µM (active)

[O-][N+](=Nc1ccccc1)c1ccccc1
Potency [1]: inactive | outcome [2]: inactive | outcome [7]: inactive | outcome [4]: inactive | Potency [5]: 21.7 µM (active) | max activation [8]: 13.9% | Potency [9]: inactive | Potency [10]: inactive

CCCCCC[C@@H](CCC)C(=O)O
Potency [1]: inactive | outcome [2]: inactive | outcome [7]: inactive | outcome [4]: inactive | Potency [5]: inactive | Potency [6]: inactive

NC(=O)c1ncn([C@@H]2O[C@H](CO)[C@@H](O)[C@H]2O)c1N
outcome [2]: inactive | Potency [3]: inactive | outcome [7]: inactive | outcome [4]: inactive | Potency [5]: inactive | max activation [8]: 0.984% | Potency [9]: inactive | Potency [10]: inactive | Potency [6]: inactive

O=S(=O)(c1cccc2cnccc12)N1CCCNCC1
outcome [2]: inactive | Potency [3]: inactive | outcome [7]: inactive | outcome [4]: inactive

COc1nc(C)nc(N)n1
Potency [1]: inactive | outcome [2]: inactive | outcome [7]: inactive | outcome [4]: inactive | Potency [5]: inactive | Potency [6]: inactive

CCCCCCCCCCCCCCCCCC(=O)OCCCCCCCCCCCCCC(C)C
Potency [1]: inactive | outcome [2]: inactive | Potency [3]: inactive | outcome [4]: inactive | Potency [5]: inactive | Potency [6]: inactive

C/C=C1\C(=O)C[C@H]2[C@@H]3CCC4=CC(=O)CC[C@]4(C)[C@H]3CC[C@]12C
Potency [1]: inactive | outcome [2]: inactive | outcome [7]: inactive | outcome [4]: inactive | Potency [6]: inactive

O=c1[nH]c2ccccc2c(=O)n1CCCl
Potency [1]: inactive | outcome [2]: inactive | Potency [3]: inactive | outcome [4]: inactive | Potency [5]: inactive | Potency [6]: inactive

Cc1c(F)cc2c(=O)c(C(=O)O)cn3c2c1CCC3C (stereo not given)
Potency [1]: inactive | outcome [2]: inactive | Potency [3]: inactive | outcome [4]: inactive | Potency [5]: inactive | Potency [6]: inactive

CC(C)CCCC(C)CCCC(C)CCCCC(C)CCCC(C)CCCC(C)C (stereo not given)
Potency [1]: inactive | outcome [2]: inactive | outcome [4]: inactive | Potency [5]: inactive | max activation [8]: -0.619% | Potency [10]: inactive | Potency [6]: inactive

Cc1nccn1CC1CCc2c(c3ccccc3n2C)C1=O (stereo not given)
outcome [2]: inactive | Potency [3]: inactive | outcome [7]: inactive | outcome [4]: inactive | Potency [5]: inactive | Potency [6]: 17.4 µM (active)

NCC[C@H](O)C(=O)N[C@@H]1C[C@H](N)[C@@H](O[C@H]2O[C@H](CN)[C@@H](O)[C@H](O)[C@H]2O)[C@H](O)[C@H]1O[C@H]1O[C@H](CO)[C@@H](O)[C@H](N)[C@H]1O
caspase activation [2]: -1.92% [at 0.349 µM] | activity change, negative = cytotoxicity [3]: -5.52% [at 0.349 µM] | caspase-3/7 activation [7]: -0.155% [at 0.349 µM] | activity change, negative = cytotoxicity [4]: -0.33% [at 0.349 µM] | activation [5]: -0.318% [at 0.349 µM] | max activation [8]: -10.2% | Potency [9]: inactive | Potency [10]: inactive | activity change, negative = inhibition [6]: -0.464% [at 0.435 µM]

CCCCCCCCCCCCCCCCCCOCC(O)CO (stereo not given)
outcome [2]: inactive | outcome [7]: inactive | outcome [4]: inactive | Potency [5]: inactive | max activation [8]: 3.52% | Potency [9]: inactive | Potency [10]: inactive | Potency [6]: inactive

CC(C)c1cccc(O)c1
outcome [2]: inactive | Potency [3]: inactive | outcome [7]: inactive | outcome [4]: inactive | Potency [5]: inactive | Potency [6]: inactive

COc1cc(CCC(C)=O)ccc1O
outcome [2]: inactive | Potency [3]: inactive | outcome [7]: inactive | outcome [4]: inactive | Potency [5]: inactive | Potency [6]: inactive

CCCCCCCCCCCCI
outcome [2]: inactive | Potency [3]: inactive | outcome [7]: inactive | outcome [4]: inactive | Potency [5]: inactive | Potency [6]: inactive

O=C(CCOCCOCCOCCOCCC(=O)Nc1c(I)cc(I)c(C(=O)O)c1I)Nc1c(I)cc(I)c(C(=O)O)c1I
outcome [2]: inactive | Potency [3]: inactive | outcome [4]: inactive | Potency [5]: inactive | Potency [6]: inactive

CC(C)(C)CC(C)(C)N
outcome [2]: inactive | Potency [3]: inactive | outcome [4]: inactive | Potency [5]: inactive | Potency [6]: inactive

CCn1c(=O)c2c(nc(/C=C/c3ccc(OC)c(OC)c3)n2C)n(CC)c1=O
outcome [2]: inactive | outcome [7]: inactive | outcome [4]: inactive | Potency [5]: 26.6 µM (active) | Potency [6]: inactive

O=C1OC(=O)c2cc([N+](=O)[O-])ccc21
outcome [2]: inactive | Potency [3]: inactive | outcome [7]: inactive | outcome [4]: inactive | Potency [5]: inactive | Potency [6]: 35.5 µM (active)

CCCCCCCCN(C)CCCCCCCC
outcome [2]: inactive | Potency [3]: inactive | outcome [7]: inactive | outcome [4]: inactive | Potency [5]: inactive | Potency [6]: 64 µM (active)
